# Measured values: PMC7862700, “An all-to-all approach to the identification of sequence-specific readers for epigenetic DNA modifications on cytosine”
# Tests used:
# Test in all cases: DAPPL (digital affinity profiling via proximity ligation, sequencing); 10 mM Tris-HCl pH 7.5, 50 mM NaCl, 1 mM DTT, 4% glycerol, room temperature, 30 min; GST-TFs on glutathione beads, 16-mer random dsDNA library, 0.1% formaldehyde crosslink after washing; high values mean tight binding
# [1] = molecular target: T1, FEV (Homo sapiens, UniProt Q99581 1-238); conditions: protein: recombinant; tags: N-terminal GST; dsDNA, one strand shown
# T1 sequence: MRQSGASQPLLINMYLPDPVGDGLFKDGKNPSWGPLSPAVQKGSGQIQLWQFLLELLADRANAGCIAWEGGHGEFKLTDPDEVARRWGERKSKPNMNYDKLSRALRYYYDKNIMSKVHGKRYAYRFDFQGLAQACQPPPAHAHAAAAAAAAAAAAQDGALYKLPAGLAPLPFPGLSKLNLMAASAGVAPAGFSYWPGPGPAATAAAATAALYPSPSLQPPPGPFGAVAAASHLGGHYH
# Method in brief: (§1)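 Binding signal is each hexamer's read frequency for a factor divided by its frequency in the tag-only sample. The factors were GST-fused human transcription factors from yeast, captured on glutathione beads, DNA-barcoded and pooled with that sample. Pools were incubated with 200 nmole of a random double-stranded 16-mer DNA library in Tris/NaCl/DTT/glycerol buffer at room temperature for 30 min, then washed, crosslinked with 0.1% formaldehyde, proximity-ligated with BsaI/T4 ligase (1 h, 37 °C), PCR-amplified and sequenced on an Illumina NextSeq500.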
# [2] = molecular target: ETV5 (Homo sapiens, UniProt P41161 1-510); conditions: protein: recombinant; tags: N-terminal GST; dsDNA, one strand shown
# Sequence of ETV5 (P41161 whole entry): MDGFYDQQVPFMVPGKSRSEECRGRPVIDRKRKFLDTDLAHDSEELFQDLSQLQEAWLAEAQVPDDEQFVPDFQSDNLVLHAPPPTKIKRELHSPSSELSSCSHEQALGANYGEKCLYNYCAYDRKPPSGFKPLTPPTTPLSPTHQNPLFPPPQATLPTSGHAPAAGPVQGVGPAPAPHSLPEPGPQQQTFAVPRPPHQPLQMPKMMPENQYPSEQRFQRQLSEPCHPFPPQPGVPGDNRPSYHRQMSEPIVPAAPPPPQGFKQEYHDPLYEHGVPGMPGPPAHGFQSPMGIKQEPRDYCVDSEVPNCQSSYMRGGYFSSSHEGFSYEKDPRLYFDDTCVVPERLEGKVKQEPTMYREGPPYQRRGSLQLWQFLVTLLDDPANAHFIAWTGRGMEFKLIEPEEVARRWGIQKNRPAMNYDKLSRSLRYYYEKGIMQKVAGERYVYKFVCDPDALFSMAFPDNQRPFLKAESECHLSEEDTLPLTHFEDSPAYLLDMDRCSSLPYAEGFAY
# Method in brief: as §1
# [3] = molecular target: HSF1 (Homo sapiens, UniProt Q00613 1-529); conditions: protein: recombinant; tags: N-terminal GST; chain copies: 3; dsDNA, one strand shown
# Sequence of HSF1 (Q00613 whole entry): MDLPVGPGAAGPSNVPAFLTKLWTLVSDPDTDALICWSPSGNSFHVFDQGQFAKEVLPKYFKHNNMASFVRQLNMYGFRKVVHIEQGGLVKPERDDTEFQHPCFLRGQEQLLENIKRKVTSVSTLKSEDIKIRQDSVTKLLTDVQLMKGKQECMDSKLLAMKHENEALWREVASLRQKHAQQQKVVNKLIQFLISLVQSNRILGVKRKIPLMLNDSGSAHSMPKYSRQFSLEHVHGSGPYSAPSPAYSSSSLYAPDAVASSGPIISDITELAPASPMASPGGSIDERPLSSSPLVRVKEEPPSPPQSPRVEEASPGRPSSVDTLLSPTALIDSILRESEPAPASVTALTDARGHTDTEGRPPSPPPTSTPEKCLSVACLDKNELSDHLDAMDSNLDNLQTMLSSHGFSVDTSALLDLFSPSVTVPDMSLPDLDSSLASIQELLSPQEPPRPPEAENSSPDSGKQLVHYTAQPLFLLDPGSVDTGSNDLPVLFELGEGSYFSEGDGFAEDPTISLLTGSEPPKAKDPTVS
# Method in brief: as §1
# [4] = molecular target: T2, SPIC (Homo sapiens, UniProt Q8N5J4 1-248); conditions: protein: recombinant; tags: N-terminal GST; dsDNA, one strand shown
# T2 sequence: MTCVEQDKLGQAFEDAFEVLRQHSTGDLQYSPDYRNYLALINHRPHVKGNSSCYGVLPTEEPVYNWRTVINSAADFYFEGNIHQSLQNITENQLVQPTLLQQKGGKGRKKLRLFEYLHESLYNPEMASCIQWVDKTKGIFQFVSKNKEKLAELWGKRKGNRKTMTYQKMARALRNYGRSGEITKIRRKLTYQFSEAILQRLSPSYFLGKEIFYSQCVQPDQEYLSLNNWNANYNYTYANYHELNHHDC
# Method in brief: as §1
# [5] = molecular target: ELF4 (Homo sapiens, UniProt Q99607 1-663); conditions: protein: recombinant; tags: N-terminal GST; dsDNA, one strand shown
# Sequence of ELF4 (Q99607 whole entry): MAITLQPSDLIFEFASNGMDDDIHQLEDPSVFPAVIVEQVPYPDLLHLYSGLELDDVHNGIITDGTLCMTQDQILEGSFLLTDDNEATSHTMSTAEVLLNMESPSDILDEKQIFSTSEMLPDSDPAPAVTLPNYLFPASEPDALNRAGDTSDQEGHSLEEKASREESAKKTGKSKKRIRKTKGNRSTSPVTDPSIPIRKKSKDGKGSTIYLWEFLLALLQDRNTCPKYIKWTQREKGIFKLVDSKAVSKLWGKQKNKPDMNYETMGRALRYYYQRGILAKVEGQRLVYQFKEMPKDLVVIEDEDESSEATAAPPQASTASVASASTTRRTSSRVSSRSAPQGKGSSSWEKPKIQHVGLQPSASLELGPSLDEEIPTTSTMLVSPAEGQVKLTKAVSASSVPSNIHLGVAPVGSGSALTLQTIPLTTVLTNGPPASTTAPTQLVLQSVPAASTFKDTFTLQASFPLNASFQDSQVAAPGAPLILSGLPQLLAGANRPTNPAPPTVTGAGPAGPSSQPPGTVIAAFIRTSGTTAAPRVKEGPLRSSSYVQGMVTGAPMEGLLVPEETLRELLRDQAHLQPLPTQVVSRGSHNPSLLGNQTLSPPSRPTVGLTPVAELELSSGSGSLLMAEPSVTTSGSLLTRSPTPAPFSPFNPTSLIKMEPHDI
# Method in brief: as §1
# [6] = molecular target: T3, ELK4 (Homo sapiens, UniProt P28324-2 1-405); conditions: protein: recombinant; tags: N-terminal GST; dsDNA, one strand shown
# T3 sequence: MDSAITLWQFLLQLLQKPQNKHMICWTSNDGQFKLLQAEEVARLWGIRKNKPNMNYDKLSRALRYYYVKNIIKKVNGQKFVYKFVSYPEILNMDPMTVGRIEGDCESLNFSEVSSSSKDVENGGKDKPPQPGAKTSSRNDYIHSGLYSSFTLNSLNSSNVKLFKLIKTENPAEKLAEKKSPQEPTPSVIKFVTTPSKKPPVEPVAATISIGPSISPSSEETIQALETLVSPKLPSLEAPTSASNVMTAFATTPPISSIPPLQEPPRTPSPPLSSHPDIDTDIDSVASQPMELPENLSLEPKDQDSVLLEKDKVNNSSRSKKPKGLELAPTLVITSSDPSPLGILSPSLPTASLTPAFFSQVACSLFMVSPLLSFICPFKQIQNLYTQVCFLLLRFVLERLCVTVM
# Method in brief: as §1
# [7] = molecular target: T4, ETV2 (Homo sapiens, UniProt O00321 1-342); conditions: protein: recombinant; tags: N-terminal GST; dsDNA, one strand shown
# T4 sequence: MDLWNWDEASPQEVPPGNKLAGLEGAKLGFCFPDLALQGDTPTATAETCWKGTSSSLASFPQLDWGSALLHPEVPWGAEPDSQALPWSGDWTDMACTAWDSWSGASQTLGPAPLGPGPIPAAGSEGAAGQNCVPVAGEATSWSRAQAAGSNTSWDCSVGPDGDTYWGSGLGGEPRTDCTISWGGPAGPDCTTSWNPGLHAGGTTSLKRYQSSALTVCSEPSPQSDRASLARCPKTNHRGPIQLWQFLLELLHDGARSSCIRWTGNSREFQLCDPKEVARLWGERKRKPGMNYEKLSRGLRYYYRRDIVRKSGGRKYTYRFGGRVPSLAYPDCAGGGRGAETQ
# Method in brief: as §1
# [8] = molecular target: T5, ELF3 (Homo sapiens, UniProt P78545 1-371); conditions: protein: recombinant; tags: N-terminal GST; dsDNA, one strand shown
# T5 sequence: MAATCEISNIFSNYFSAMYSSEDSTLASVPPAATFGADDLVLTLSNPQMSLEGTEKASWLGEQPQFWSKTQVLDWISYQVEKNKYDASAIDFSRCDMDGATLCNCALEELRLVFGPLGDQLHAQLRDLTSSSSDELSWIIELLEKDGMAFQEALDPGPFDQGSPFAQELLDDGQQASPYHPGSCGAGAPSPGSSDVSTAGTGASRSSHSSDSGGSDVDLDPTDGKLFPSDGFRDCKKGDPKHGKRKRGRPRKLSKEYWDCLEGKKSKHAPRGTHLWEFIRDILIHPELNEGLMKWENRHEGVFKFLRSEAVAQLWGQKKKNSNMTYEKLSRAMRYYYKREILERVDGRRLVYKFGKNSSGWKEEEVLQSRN
# Method in brief: as §1
# [9] = molecular target: CRX (Homo sapiens, UniProt O43186 1-299); conditions: protein: recombinant; tags: N-terminal GST; dsDNA, one strand shown
# Sequence of CRX (O43186 whole entry): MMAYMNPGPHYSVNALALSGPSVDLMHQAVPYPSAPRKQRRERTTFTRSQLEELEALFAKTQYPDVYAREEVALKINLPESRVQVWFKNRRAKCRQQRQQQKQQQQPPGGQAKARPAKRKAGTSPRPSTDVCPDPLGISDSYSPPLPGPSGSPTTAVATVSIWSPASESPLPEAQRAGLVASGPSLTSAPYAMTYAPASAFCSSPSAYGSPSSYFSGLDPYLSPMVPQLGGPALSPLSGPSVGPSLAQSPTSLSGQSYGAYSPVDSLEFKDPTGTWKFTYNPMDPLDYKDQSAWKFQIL
# Method in brief: as §1
# [10] = molecular target: ETV1 (Homo sapiens, UniProt P50549 1-477); conditions: protein: recombinant; tags: N-terminal GST; dsDNA, one strand shown
# Sequence of ETV1 (P50549 whole entry): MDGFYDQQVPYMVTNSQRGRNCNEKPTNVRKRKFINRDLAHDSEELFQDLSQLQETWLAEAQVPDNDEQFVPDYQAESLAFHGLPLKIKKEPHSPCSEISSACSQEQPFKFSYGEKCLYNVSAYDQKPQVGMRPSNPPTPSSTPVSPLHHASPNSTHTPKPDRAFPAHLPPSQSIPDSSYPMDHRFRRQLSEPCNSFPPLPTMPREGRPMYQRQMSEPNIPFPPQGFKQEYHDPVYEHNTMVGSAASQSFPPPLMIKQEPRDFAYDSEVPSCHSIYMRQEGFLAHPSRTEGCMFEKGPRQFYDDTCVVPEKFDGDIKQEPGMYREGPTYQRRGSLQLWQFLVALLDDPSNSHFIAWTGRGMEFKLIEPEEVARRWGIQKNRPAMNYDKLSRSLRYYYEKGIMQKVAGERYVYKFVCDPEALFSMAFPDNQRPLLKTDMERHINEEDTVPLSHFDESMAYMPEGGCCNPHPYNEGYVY
# Method in brief: as §1
# [11] = molecular target: T6, ERF (Homo sapiens, UniProt P50548 1-548); conditions: protein: recombinant; tags: N-terminal GST; dsDNA, one strand shown
# T6 sequence: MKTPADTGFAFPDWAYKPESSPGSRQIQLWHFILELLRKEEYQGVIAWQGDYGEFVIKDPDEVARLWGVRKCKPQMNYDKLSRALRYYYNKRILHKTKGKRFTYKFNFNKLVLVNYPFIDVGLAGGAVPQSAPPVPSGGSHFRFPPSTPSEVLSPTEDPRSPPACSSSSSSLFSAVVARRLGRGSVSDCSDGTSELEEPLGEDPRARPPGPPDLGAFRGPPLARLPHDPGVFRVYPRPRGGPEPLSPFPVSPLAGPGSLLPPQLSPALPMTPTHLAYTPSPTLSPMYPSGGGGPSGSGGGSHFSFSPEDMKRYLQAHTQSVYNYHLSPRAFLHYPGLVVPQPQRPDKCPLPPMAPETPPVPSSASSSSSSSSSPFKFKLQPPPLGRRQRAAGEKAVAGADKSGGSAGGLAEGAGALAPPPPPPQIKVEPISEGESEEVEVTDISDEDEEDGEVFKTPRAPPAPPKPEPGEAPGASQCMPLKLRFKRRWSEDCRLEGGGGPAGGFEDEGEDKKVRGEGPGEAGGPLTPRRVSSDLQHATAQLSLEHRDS
# Method in brief: as §1
# [12] = molecular target: T7, ETV3L (Homo sapiens, UniProt Q6ZN32 1-361); conditions: protein: recombinant; tags: N-terminal GST; dsDNA, one strand shown
# T7 sequence: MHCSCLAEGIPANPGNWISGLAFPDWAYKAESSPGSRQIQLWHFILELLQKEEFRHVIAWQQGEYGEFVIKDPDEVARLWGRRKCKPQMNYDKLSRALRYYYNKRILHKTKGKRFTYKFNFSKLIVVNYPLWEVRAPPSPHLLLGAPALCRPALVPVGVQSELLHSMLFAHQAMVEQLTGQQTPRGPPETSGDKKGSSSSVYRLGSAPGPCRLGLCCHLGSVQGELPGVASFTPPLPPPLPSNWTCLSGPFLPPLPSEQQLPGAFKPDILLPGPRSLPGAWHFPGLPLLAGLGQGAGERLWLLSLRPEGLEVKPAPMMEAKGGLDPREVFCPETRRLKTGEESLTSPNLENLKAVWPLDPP
# Method in brief: as §1
# [13] = molecular target: T8, ETS2 (Homo sapiens, UniProt P15036 1-469); conditions: protein: recombinant; tags: N-terminal GST; dsDNA, one strand shown
# T8 sequence: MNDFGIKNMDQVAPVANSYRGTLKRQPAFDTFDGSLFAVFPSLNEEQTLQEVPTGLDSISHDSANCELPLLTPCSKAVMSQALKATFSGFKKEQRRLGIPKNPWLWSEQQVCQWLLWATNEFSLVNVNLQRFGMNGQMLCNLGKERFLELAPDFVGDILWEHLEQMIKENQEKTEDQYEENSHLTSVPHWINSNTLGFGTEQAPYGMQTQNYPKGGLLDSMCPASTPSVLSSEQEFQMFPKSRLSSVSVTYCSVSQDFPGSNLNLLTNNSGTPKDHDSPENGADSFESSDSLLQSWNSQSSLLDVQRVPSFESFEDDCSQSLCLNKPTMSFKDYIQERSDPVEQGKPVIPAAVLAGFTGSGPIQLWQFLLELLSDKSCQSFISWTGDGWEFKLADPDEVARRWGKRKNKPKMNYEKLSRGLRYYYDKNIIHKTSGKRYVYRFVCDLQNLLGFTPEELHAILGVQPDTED
# Method in brief: as §1
# [14] = molecular target: T9, SPDEF (Homo sapiens, UniProt O95238 1-335); conditions: protein: recombinant; tags: N-terminal GST; dsDNA, one strand shown
# T9 sequence: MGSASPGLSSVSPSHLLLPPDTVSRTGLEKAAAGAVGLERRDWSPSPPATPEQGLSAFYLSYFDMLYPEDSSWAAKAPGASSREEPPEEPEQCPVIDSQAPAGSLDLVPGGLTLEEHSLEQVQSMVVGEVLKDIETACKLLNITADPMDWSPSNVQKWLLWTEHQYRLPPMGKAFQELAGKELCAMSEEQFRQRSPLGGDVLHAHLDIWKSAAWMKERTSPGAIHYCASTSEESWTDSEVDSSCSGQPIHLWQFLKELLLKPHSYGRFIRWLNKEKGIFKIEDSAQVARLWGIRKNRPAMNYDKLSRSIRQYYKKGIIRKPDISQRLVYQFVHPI
# Method in brief: as §1
# [15] = molecular target: T10, ETV7 (Homo sapiens, UniProt Q9Y603 1-341); conditions: protein: recombinant; tags: N-terminal GST; dsDNA, one strand shown
# T10 sequence: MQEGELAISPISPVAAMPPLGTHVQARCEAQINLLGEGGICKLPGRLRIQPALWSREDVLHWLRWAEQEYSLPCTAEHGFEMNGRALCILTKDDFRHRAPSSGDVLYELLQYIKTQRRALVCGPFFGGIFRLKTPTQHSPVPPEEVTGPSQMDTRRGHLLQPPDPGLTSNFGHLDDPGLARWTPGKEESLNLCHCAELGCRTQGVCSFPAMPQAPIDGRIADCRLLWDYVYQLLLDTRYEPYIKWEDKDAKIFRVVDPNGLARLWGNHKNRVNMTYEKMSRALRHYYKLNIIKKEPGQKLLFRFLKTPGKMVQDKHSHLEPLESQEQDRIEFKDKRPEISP
# Method in brief: as §1
# [16] = molecular target: T11, ELF5 (Homo sapiens, UniProt Q9UKW6-2 1-255); conditions: protein: recombinant; tags: N-terminal GST; dsDNA, one strand shown
# T11 sequence: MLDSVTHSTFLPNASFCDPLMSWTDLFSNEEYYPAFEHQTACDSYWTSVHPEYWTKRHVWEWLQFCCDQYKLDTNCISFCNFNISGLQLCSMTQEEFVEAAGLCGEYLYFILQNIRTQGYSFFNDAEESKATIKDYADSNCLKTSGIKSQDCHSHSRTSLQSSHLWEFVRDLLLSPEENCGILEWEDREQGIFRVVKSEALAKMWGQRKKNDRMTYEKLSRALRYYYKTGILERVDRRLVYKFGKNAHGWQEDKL
# Method in brief: as §1
# [17] = molecular target: T12, ETV3 (Homo sapiens, UniProt P41162-2 1-143); conditions: protein: recombinant; tags: N-terminal GST; dsDNA, one strand shown
# T12 sequence: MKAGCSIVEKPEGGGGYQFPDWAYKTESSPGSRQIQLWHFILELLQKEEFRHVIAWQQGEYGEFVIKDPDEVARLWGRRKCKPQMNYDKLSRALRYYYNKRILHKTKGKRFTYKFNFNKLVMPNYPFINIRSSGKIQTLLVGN
# Method in brief: as §1
# [18] = molecular target: ETV6 (Homo sapiens, UniProt P41212 1-452); conditions: protein: recombinant; tags: N-terminal GST; dsDNA, one strand shown
# Sequence of ETV6 (P41212 whole entry): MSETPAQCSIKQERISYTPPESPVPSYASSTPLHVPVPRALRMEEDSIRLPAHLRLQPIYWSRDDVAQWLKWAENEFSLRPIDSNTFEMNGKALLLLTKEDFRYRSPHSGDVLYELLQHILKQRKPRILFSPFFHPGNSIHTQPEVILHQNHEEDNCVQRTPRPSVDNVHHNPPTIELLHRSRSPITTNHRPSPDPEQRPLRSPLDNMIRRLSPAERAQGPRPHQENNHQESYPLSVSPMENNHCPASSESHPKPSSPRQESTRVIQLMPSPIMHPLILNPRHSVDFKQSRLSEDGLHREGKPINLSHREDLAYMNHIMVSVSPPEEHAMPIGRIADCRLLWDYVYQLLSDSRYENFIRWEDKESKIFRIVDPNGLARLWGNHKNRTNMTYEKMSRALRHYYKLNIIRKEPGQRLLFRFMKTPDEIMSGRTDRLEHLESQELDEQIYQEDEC
# Method in brief: as §1
sequence,measurement,setting,value
CGATCT,binding signal,[1],"1.32 fold enrichment (6-mer frequency, TF over GST control)"
same,binding signal,[2],"1.36 fold enrichment (6-mer frequency, TF over GST control)"
same,binding signal,[3],"1.54 fold enrichment (6-mer frequency, TF over GST control)"
same,binding signal,[4],"1.46 fold enrichment (6-mer frequency, TF over GST control)"
same,binding signal,[5],"1.37 fold enrichment (6-mer frequency, TF over GST control)"
same,binding signal,[6],"1.38 fold enrichment (6-mer frequency, TF over GST control)"
same,binding signal,[7],"1.27 fold enrichment (6-mer frequency, TF over GST control)"
same,binding signal,[8],"1.41 fold enrichment (6-mer frequency, TF over GST control)"
same,binding signal,[9],"1.52 fold enrichment (6-mer frequency, TF over GST control)"
same,binding signal,[10],"1.24 fold enrichment (6-mer frequency, TF over GST control)"
same,binding signal,[11],"1.17 fold enrichment (6-mer frequency, TF over GST control)"
same,binding signal,[12],"1.32 fold enrichment (6-mer frequency, TF over GST control)"
same,binding signal,[13],"1.32 fold enrichment (6-mer frequency, TF over GST control)"
same,binding signal,[14],"1.25 fold enrichment (6-mer frequency, TF over GST control)"
same,binding signal,[15],"1.42 fold enrichment (6-mer frequency, TF over GST control)"
same,binding signal,[16],"1.27 fold enrichment (6-mer frequency, TF over GST control)"
same,binding signal,[17],"1.24 fold enrichment (6-mer frequency, TF over GST control)"
same,binding signal,[18],"1.2 fold enrichment (6-mer frequency, TF over GST control)"
